# ClpP mod = qHTS Assay for Activators of ClpP; purified B. subtilis ClpP, FRET peptide cleavage, 20 min; 1.9% of 340,000 active; AID 651965, 2013; Potency, µM (doses to about 57.5 µM), inactives show at the highest dose activity change, negative = active; ATP-dependent Clp protease proteolytic subunit (Bacillus subtilis (strain 168)), P80244; active = well fitted falling curve with a large enough effect; inconclusive = small, poorly fitted or top-dose-only effect; inactive = no such curve, though single readings can be large or run the other way; note: potency is the fitted concentration of half-maximal effect; the source files actives as falling curves though it sought activators and does not explain the sign; nearly all actives have a fitted effect of over 65% in size
# Target sequence (P80244 whole entry, looked up): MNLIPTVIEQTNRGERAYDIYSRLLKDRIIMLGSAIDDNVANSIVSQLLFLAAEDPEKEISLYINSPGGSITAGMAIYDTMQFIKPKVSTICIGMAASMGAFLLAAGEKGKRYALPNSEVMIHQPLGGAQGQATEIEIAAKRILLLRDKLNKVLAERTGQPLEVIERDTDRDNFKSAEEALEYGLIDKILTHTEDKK
#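 Buffer: 100 mM Tris/HCl pH8, 100 mM KCl, 0.05% low protease BSA, 2.5% glycerol, 0.01% Tween-20. ClpP 10 microg/mL final; 20 min RT; delta FRET normalized to ADEP and DMSO controls.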
# PINK1 expr mod = PINK1 expression modulation. Potency, µM (doses to about 76.6 µM), for the others: at the highest dose activation (PINK1 increase), actives largely listed as activators. PINK1 immunofluorescence, high-content cytometry, 24 h. 0.2% of 410,000 active; active = well fitted activation curve with a large enough effect; inconclusive = small, poorly fitted or top-dose-only effect; cell line not stated here; note: potency is the fitted concentration of half-maximal effect; % of control where 0% means no effect; nearly all actives have a fitted effect of over 65% in size
#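 Stable cell line treated 24 h with compounds at 5 concentrations (CCCP controls), then fixed and immunostained for PINK1 plus nuclear and cell stains; PINK1 immunofluorescence quantified by laser-scanning microplate cytometry.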
# CXXC DNA block = MLL CXXC-DNA interaction inhibition | Q03164 | MLL-CXXC / FITC-HOXA9 DNA fluorescence polarization | Potency, µM (top dose mostly 115 µM), inactives show at the top dose activity change, negative = inhibition, most hits filed as inhibitors | 0.037% of 290,000 active | AID 2662; active = well fitted inhibition curve with a large enough effect in the polarisation, with a control signal flat, not every such curve was filed as active; inconclusive = small, poorly fitted or top-dose-only effect, or effect the other way, or a change in a side signal; inactive = no such curve, though single readings can be large or run the other way; the % refers to the polarisation; note: potency is the fitted concentration of half-maximal effect
#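 Fluorescence polarization: 7 uM MLL-CXXC (stock) preincubated 5 min with compounds, then 50 nM fluorescein-HOX-A9 DNA (stock) added; 30 min ambient. Buffer 50 mM Tris-HCl pH 7.5, 50 mM NaCl, 1 mM DTT, 0.05% BSA.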
# Epigenetic reg = epigenetic control regulation, reporter derepression; murine LDR cells, GFP reporter derepression, 30 h; Potency, µM (titrated, usually from 53.9 µM), for the others: at the top dose GFP activation, most hits filed as activators; 0.2% of 280,000 active; AID 1865; active = well fitted activation curve with a large enough effect; inconclusive = small, poorly fitted or top-dose-only effect; note: potency is the fitted concentration of half-maximal effect; % of control where 0% means no effect; nearly all actives have a fitted effect of over 60% in size
#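 Reporter derepression read as number of fluorescent GFP-positive objects, 20-120 um in size, counted by laser-scanning cytometer. Mouse LDR line with an epigenetically silenced CMV-GFP locus; compound incubation 30 h, 37 C.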
# Menin MLL FP TR = inhibitors of human menin-MLL interaction, mutant MLL peptide; Potency, µM (highest dose often 61.6 µM), inactives show at the highest dose FP activity change, negative = inhibition, hits mostly inhibitors; Menin + Texas Red MLL mutant peptide, fluorescence polarization; O00255; 0.23% of 270,000 active; active = well fitted inhibition curve with a large enough effect in the polarisation, with a control signal flat, not every such curve was filed as active; inconclusive = small, poorly fitted or top-dose-only effect, or effect the other way, or a change in a side signal; inactive = no such curve, though single readings can be large or run the other way; the % refers to the polarisation; note: potency is the fitted concentration of half-maximal effect; % of control where 0% means no effect
# Menin MLL FP FL = displaces fluorescein MLL peptide from human menin; AID 1766; FP activity change, % at 61.4 µM; 290,000 tested, under 10 active; Fluorescence polarization, fluorescein-MLL peptide displacement from menin; active = well fitted curve in the direction sought with a large enough effect in the polarisation, not every such curve was filed as active; inconclusive = small, poorly fitted or top-dose-only effect, or effect the other way, or a change in a side signal; inactive = no such curve, though single readings can be large or run the other way; the % refers to the polarisation; note: % of control where 0% means no effect
# * = called active by the depositor; ? = inconclusive; / = no result given; ! = a repeat was not active; [ ] = remark or other dose. Sampled rows, rich in hits. Any-hit rate of the full collection: about 1.9%.
SMILES,ClpP mod,PINK1 expr mod,CXXC DNA block,Epigenetic reg,Menin MLL FP TR,Menin MLL FP FL
COc1ccc(NC(=O)CN(C)C(=O)CCNS(=O)(=O)c2ccc(Br)cc2)cc1,1%,0%,6%,/,/,/
Nc1[nH]c(=S)[nH]c(=O)c1N,-5%,/,/,/,/,/
CC(C)CC(NC(=O)c1ccc(Cl)cc1)C(=O)OCc1cc([N+](=O)[O-])cc2c1OCOC2 (configuration not stated),22µM*,1%,-17%,0%,13%,2
FC(F)(F)c1cnc2c(c1)[nH]c(=S)n2-c1ccc(Cl)cc1,-9%,40µM*,11%,/,-4%,-6
COc1ccc(Cc2c(-c3ccccc3)nc3ccc(Br)cn23)c(C)c1,-2%,32µM*,/,/,/,/
COc1cc(CNc2ccc3[nH]c(=O)[nH]c3c2)cc(Br)c1OCC(=O)NC(C)(C)C,82%,4%[38.3 µM],0%,0%,0%,2
O=C(C1CCOC1)N1CCOc2ccc(CN3CCC(Oc4cccnc4)CC3)cc2C1 (configuration not stated),/,1%,/,/,/,/
CC(C)(C)c1ccc(-c2c(C#N)c(N)nc3c2CCCC3)s1,32µM*,-1%,0%,-1%,-14%,2
CN(CCO)C(=O)c1cn(C2CCCN(Cc3ccc4ccccc4c3)C2)nn1 (configuration not stated),/,0%,/,/,/,/
COc1ccccc1C(=O)N1CCCC(c2nc(SCCN3CCOCC3)ncc2C)C1 (configuration not stated),/,0%,/,/,/,/
CCOc1ccccc1C(=O)Nc1c(C(=O)Nc2ccc(F)cc2)oc2ccccc12,32µM*,6%,/,-2%,/,/
Cn1ccnc1SCC(=O)Nc1cccc2ccccc12,0%,3%[38.3 µM],15%,-4%,11%,0
CCOC(=O)c1nn(-c2ccccc2C)c2nc(-c3ccc(C)cc3)c(C#N)c(=O)n12,35µM*,-2%,-1%,-2%,?,6
Cc1cccc(C2=NN(c3ccccc3)[C@H](CO)[C@H]2C)c1,/,/,/,2%,?,?
COC(=O)c1cc(NC(=O)c2cccc(C(F)(F)F)c2)c(=O)oc1C/C=N/OCc1cccc(Cl)c1Cl,-2%,22µM*,67%,2%,?,?
N#Cc1ccc(Oc2ccc(-c3cnc4ccccc4n3)cc2)cc1C#N,20µM*,10%,9%,0%,7%,-2
O=C(Cc1ccccc1)N/N=C/c1ccc(-c2ccc([N+](=O)[O-])cc2)o1,-2%,7.9µM*,20%,?,?,16
CC(NC(=O)CSc1nc2c(c(C(F)(F)F)n1)CCc1ccccc1-2)c1ccccc1 (configuration not stated),-11%,-1%,2%,2%,2%,0
Cc1cc(C)n(-c2cccc(C(=O)NCC3Cc4cccc(-c5cccnc5)c4O3)c2)n1 (configuration not stated),/,1%,/,/,/,/
COc1cc(=O)n2c(c1C(=O)NCc1ccco1)CCN(C(=O)c1ccc(C)c(C)c1)CC2,/,2%,/,/,/,/
CCn1c(-c2ccccc2F)nc2cc(NC(C)=O)cc(C(=O)N3CCC[C@H]3C(=O)OC)c21,/,2%,/,/,/,/
COc1ccc(-c2cc(-c3ccccc3)nc(-c3ccc4c(c3)NC(=O)CO4)c2)cc1,25µM*,/,47%,-1%,-19%,7
Cc1nc(-c2ccccc2)sc1C1(C)CC(c2c(Cl)cccc2Cl)=NO1 (configuration not stated),?,4%,27%,2%,/,-1
O=S(=O)(NCC(c1ccc2c(c1)OCO2)N1CCOCC1)c1ccc(Br)cc1 (configuration not stated),/,-1%,/,/,/,/
Cc1ccc(NC(=O)CN(C)S(=O)(=O)c2ccc3c(c2)n(C)c(=O)c(=O)n3C)c(C)c1,32µM*!,1%,0%,-4%,-10%,5
SMILES,ClpP mod,PINK1 expr mod,CXXC DNA block,Epigenetic reg,Menin MLL FP TR,Menin MLL FP FL
CCOC(=O)Cn1nc(/C=C/c2ccc(C(C)C)cc2)ccc1=O,28µM*,0%,1%,-1%,?,6
COc1ccc2c(c1)CCc1cnc(-n3ncc(C(=O)NC4CCOC4)c3C3CC3)nc1-2 (configuration not stated),/,2%,/,/,/,/
O=C(COC(=O)c1cc(-c2ccc(Cl)s2)nc2ccccc12)NCc1ccco1,-3%,12%,-14%,-1%,/,1
Cc1ccccc1C1(CC(=O)N2CCCC2c2nccs2)CC(=O)N(C2CCCC2)C1=O (configuration not stated),/,0%,/,/,/,/
O=C(O)c1ccc(CNc2ccccc2C(=O)O)cc1,32µM*,-2%,7%,0%,21%,5
Cc1cc(C)nc(SCC(=O)NC2=NN=C(c3ccc(Br)cc3)CS2)n1,-4%,?,15%,?,-1%,3
COc1ccc(OC)c(-c2cc(Cl)c3c(c2)CC(CNC(=O)[C@@H]2CCCN2C(C)=O)O3)c1 (some centres not stated),/,0%,/,/,/,/
N#Cc1c(C(F)(F)F)cc(-c2cccs2)nc1SCC(=O)Nc1cccc(C(F)(F)F)c1,5%,?,/,16µM*,/,/
CC1CCN(C(=O)COC(=O)c2n[nH]c3ccccc23)CC1,28µM*,2%,-6%,0%,?,2
Cc1c(N)cccc1-n1cnnn1,1%,1%,11%,-5%,-13%,3
COc1cc(NC(=O)COC(=O)c2ccccc2SCC(=O)N2CCCC2)cc(OC)c1,-3%,0%,/,/,/,/
CCCOC(=O)c1c(NC(=O)C2c3ccccc3Oc3ccccc32)sc2c1CCCC2,13µM*,0%,/,0%,/,/
O=C(COC(=O)/C=C/c1ccc(F)cc1)Nc1cccc(S(=O)(=O)N2CCCC2)c1,1%,2%,?,-2%,26%,3
COc1cccc(CNC(=O)c2ccc(-c3nc(CSc4ccccc4)c(C)o3)cc2)c1,-14%,3%,/,7%,/,/
CC1=C(C(=O)OC(C)C)C(c2cccnc2)C2=C(CCCC2=O)N1 (configuration not stated),28µM*,/,-6%,2%,-3%,-1
O=C(C[n+]1csc2ccccc21)c1ccc(I)cc1,2%,3%,/,/,/,/
CCc1ccccc1N(CC)C(=O)c1cc2c(s1)-c1ccccc1OC2,4%,19%,/,1%,/,/
COC(=O)c1ccccc1S(=O)(=O)N(Cc1cc2ccc(OC)cc2[nH]c1=O)CC1CCCO1 (configuration not stated),28µM*,2%,-4%,-2%,4%,-1
Cc1ccccc1CNC(=O)c1cc2cccc3c2n1CC(C)S3 (configuration not stated),40µM*,1%,/,-3%,/,/
COc1ccc2c(c1)CCc1cnc(-n3ncc(C(=O)NCCCc4ccncc4)c3C)nc1-2,/,2%,/,/,/,/
COc1ccccc1N(CC(=O)Nc1ccc2c(c1)OCCO2)S(C)(=O)=O,0%,0%,-5%,-1%,15%,1

# High-throughput results from PubChem BioAssay.
